MEKK2mut PB1 HTS = MEK5 binding signal on mutant MEKK2 PB1, primary screen, biochemical, multiplex bead flow cytometry, Alexa488-MEK5; Alexa488-MEK5 binding to MEKK2 mutant; percent response, % at 10 µM; 290,000 tested, 0.35% active; AID 1530, 2009; in the data active = percent response above about 24%, passing the limit was not always enough
MEKK2wt PB1 HTS = modulators of MEK5 binding to wildtype MEKK2, primary screen, biochemical, multiplex bead flow cytometry, Alexa488-MEK5. Mitogen-activated protein kinase kinase kinase 2 (Homo sapiens), Q9Y2U5. Alexa488-MEK5 binding to MEKK2 WT; actives lie on both sides. binding response (% of control), % at 10 µM. 290,000 tested, 1.1% active; in the data active = binding response below about 67% or above about 130%
CHT PAM = CHT positive allosteric modulators, primary screen, cell-based, membrane potential dye, choline EC20 | B-score at 10 µM | CHT-expressing cells; hits give high values; LV-AA mutant CHT in HEK293 cells | AID 488977, 2010 | 310,000 tested, 0.49% active;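 active = initial fluorescence not abnormally high and integrated response B-score, plate-corrected, over 3 SD above library mean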
CHT inh = inhibitors of human choline transporter CHT; High affinity choline transporter 1 (Homo sapiens), Q9GZV3; CHT-expressing cells, membrane potential dye, choline response; hits give low values; B-score at 10 µM; 310,000 tested, 0.86% active;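 active = B-score over 3 SD under the library average, and starting fluorescence ratio not unusually high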;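 note: choline stimulus applied at its EC90 after an EC20 pre-addition; B-score computed on integrated fluorescence ratio after choline addition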
Mot1-301 SUMO = yeast Mot1-301 growth rescue at high temperature, primary screen, SUMOylation pathway inhibitor project, S. cerevisiae, ATP luminescence, 38.5C; S. cerevisiae Mot1-301 growth rescue; percent above DMSO median, 100 means doubled; growth rescue, % at 18.8 µM; 320,000 tested, 1% active;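 active = every valid replicate shows activation above 250% relative to neutral control wells; inactive = the rest, any valid replicate at or below 250%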;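 note: OY570 slx delta 5 strain wells were the positive control but not used for scaling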
MEKK3 PB1 HTS = modulators of MEKK3-MEK5 PB1 binding, primary screen, biochemical, wildtype MEKK3, multiplex bead flow cytometry, Alexa488-MEK5; bead-based flow cytometry, Alexa488-MEK5 binding to MEKK3; actives lie on both sides; 0 = blocked by unlabeled MEK5, 100 = vehicle; binding response (% of control), % at 10 µM; 290,000 tested, 1.4% active;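 active = binding response more than 3 SD above or below the average of its plate-row segment, actives on both sides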;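 note: Alexa488 bead fluorescence after subtracting the streptavidin-only scavenger bead signal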
Target sequence (Q99759 whole entry, looked up): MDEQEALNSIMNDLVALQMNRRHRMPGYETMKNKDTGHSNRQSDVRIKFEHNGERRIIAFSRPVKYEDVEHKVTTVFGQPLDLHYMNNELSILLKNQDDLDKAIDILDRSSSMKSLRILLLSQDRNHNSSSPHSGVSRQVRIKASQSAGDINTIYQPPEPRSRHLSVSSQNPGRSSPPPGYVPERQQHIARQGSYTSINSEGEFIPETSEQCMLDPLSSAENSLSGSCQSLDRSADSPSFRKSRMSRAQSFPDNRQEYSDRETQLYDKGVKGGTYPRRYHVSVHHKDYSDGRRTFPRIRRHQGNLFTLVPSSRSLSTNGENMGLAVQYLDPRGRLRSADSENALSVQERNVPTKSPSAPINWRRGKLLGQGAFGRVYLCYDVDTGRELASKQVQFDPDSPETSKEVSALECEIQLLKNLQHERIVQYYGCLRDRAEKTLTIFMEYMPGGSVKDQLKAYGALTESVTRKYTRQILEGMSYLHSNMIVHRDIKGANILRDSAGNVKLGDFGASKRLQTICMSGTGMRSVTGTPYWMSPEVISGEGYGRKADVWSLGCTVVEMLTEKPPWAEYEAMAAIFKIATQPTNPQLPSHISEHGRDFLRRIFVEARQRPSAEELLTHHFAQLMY
CHT act confirm = CHT activators, confirmation, cell-based, membrane potential dye, duplicate; activation, % at 10 µM; 2,500 tested, 91% active; shares compounds with CHT PAM; CHT-expressing cells, membrane potential dye fluorescence (FDSS); % of choline EC20–EC90 response window; HEK293 expressing CHT LV-AA mutant; choline added at its EC20;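 active = primary screen active, with duplicate mean activation above negative control mean plus 3 SD, cut at about 11% in these data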
HEK293 MP dye = membrane potential response in parental HEK293 cells, counter-screen for CHT activator project, cell-based, membrane potential dye | membrane potential dye fluorescence (FDSS); measured after EC20 choline addition | ratio readout change at 10 µM, hits read low | shares compounds with CHT PAM | 2,500 tested, 62% active;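 active = duplicate-averaged ratio beyond 3 SD from buffer wells, up or down, though filed actives are nearly all decreases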
* = called active by the depositor; i = inactive; x = no result given. Most compounds without a hit are left out; they make up all but 4.1% or so of the library.

SMILES	MEKK2mut PB1 HTS	MEKK2wt PB1 HTS	CHT PAM	CHT inh	Mot1-301 SUMO	MEKK3 PB1 HTS	CHT act confirm	HEK293 MP dye
Cc1ccc(S(=O)(=O)NCCC(=O)NNC(=O)c2ccccc2O)cc1C	x	x	i	i	-12	x	x	x
CCOc1ncccc1C(=O)N1CCN(c2cc(Cl)ccc2C)CC1	x	x	14*	i	-2	x	45*	i
Cc1onc(-c2ccccc2)c1C(=O)Nc1nncs1	-4	98	i	i	135	99	x	x
OCCCNc1ncnc2sc3c(c12)CCN(Cc1ccccc1)C3	10	112	6.2*	i	236	105	49*	-53*
Brc1cnc(N2CCCC2)nc1N1CCOCC1	-5	91	i	i	-6	97	16*	-20*
CCOC(=O)C1=C(c2ccccc2)NC(=O)NC1c1ccc(O)c(Cl)c1 (configuration not stated)	0	102	30*	i	-8	100	198*	i
COc1cc(/C=N/NC(=O)c2ccc(F)cc2)ccc1OC(=O)c1ccco1	-3	88	i	i	-10	90	x	x
CCOC(=O)N1CCN(c2ncnc3scc(-c4ccc(Cl)cc4)c23)CC1	8	106	i	i	26	109	x	x
CCCC[N+](CC#CCO)(CC#Cc1ccccc1)CCCC	13	100	11*	i	32	102	74*	i
Cc1ccc(C(c2nnnn2Cc2cccs2)N2CCN(C(=O)c3ccco3)CC2)cc1 (configuration not stated)	5	107	i	i	73	105	x	x
COc1ccc(C(=O)c2c[nH]cc2-c2ccccc2)cc1	3	103	i	i	-1	105	x	x
CCOC(=O)c1c[nH]c2nc(C)ccc2c1=O	-1	96	10*	i	17	100	63*	-63*
COc1c(N2CCN[C@H](C)C2)c(F)cc2c(=O)c(C(=O)O)cn(C3CC3)c12	3	104	6.3*	i	-5	99	31*	-40*
O=C(N=C1SC2CS(=O)(=O)CC2N1c1ccc(F)cc1F)C1CC1 (configuration not stated)	10	98	i	i	9	99	x	x
CCCN1C2=NCCN2c2cc(C)c(C)cc21	14	113	8.3*	i	24	111	42*	-46*
CCOC(=O)Cc1ccc2sc(-c3ccccc3)nc2c1	-1	98	i	i	-42	100	x	x
COc1ccc(NC(=S)NCCc2ccccc2)c(C)c1	-4	95	i	i	-7	99	x	x
Cn1c(=O)c2c3c(sc2n2cnnc12)CCC3	8	100	i	i	-1	99	30*	-39*
CCOc1ccc(OCC)c(NC(=O)c2nnn(CC(=O)Nc3cc(C)cc(C)c3)c2N)c1	-3	101	i	i	66	101	x	x
Cc1[nH]c2ccccc2c1/C=N/n1cnnc1	-1	98	i	i	432	98	x	x
Cc1nc2ccccc2c(=O)n1NC(=O)/C=C/c1ccc(Br)cc1	0	103	i	i	26	108	x	x
CCOC(=O)C1=C(C)S/C(=C\N(C)C)C1=O	6	102	11*	i	12	102	61*	-54*
O=c1c(Cc2ccccc2)c(O)ccn1Cc1ccc2c(c1)OCO2	-2	99	i	i	59	101	x	x
CCCCc1ccc(C2C(C#N)=C(N)SC(N)=C2C#N)s1	4	100	i	i	-5	99	x	x
Cc1c(N/C(=N/S(=O)(=O)c2ccc(Cl)cc2)c2ccccc2)c(=O)n(-c2ccccc2)n1C	-1	93	i	i	10	92	x	x
SMILES	MEKK2mut PB1 HTS	MEKK2wt PB1 HTS	CHT PAM	CHT inh	Mot1-301 SUMO	MEKK3 PB1 HTS	CHT act confirm	HEK293 MP dye
COc1ccc(C(=O)NCCS(=O)(=O)N(C)Cc2ccccc2)cc1	x	x	i	i	7	x	x	x
CCN(CC)CC(=O)Nc1ccc(-c2nc3cc(NC(=O)CN(CC)CC)ccc3o2)cc1	15	122	i	i	-2	109	x	x
CC1(C)CC(C(CCN(Cc2ccccc2)C(=O)c2ccco2)c2ccc(F)cc2)CCO1 (configuration not stated)	1	96	9.7*	i	-17	100	56*	i
Cc1cc[n+]2c3c(cccc13)CCC2	29	115	11*	i	-2	98	89*	-85*
Cn1cccc1CC(=O)NNC(=S)NC(=O)c1ccccc1Br	-1	96	i	i	-1	98	x	x
O=C(NCc1csc(-c2cccs2)n1)C1CCCCC1	2	110	i	i	12	102	x	x
Cc1cn(CCC(=O)Nc2ccccc2N2CCOCC2)c2ccccc12	-18	84	i	i	-6	89	x	x
NC(=O)C1c2ccccc2CSc2ccccc21 (configuration not stated)	0	102	i	i	14	98	x	x
Cc1cc(N2CCN(C)CC2)n2cc(-c3ccc(F)cc3)nc2n1	5	100	6.9*	i	-3	103	39*	-64*
C=C(C)CSc1nc2sc3c(c2c(=O)n1C1CCCCC1)CCN(C)C3	-9	96	6.8*	i	-11	92	39*	-48*
CCn1cc(C(=O)OCC(=O)N(C)C2CCS(=O)(=O)C2)c(=O)c2ccc(C)nc21 (configuration not stated)	9	106	8.6*	i	138	103	54*	-62*

Compound activity: PubChem, several laboratories
